From PubChem BioAssay
For some of these results: Results with a measured potency or affinity are listed apart. Activity calls are given as the source filed them. Unless noted, the rule behind the calls is not given here.

Key:
[1] = antimalarial activity against Dd2 strain (AID 2302;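 active = growth inhibition above 50% at the single 2 µM test dose, taken to imply half-maximal potency below 2 µM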;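 note: 0% = DMSO untreated growth and 100% = chloroquine plus artemisinin killed control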); conditions: P. falciparum Dd2 in RBCs, LDH growth readout, 72 h; at 2 µM; stronger effect = higher value
[2] = human hepatoma cell viability loss – ATP luminescence, cytotoxicity control for P. falciparum antimalarial project, primary screen (AID 2303;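 active = inhibition above 50%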;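 note: 0% = DMSO wells and 100% = digitonin-killed cells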); conditions: HepG2 viability, 24-48 h, at 10 µM, stronger effect = higher value
[3] = target: L-lactate dehydrogenase (Plasmodium falciparum (isolate CDC / Honduras)) (UniProt Q27743); assay: PfLDH activity inhibition – cell lysate, 3D7 strain, counter-screen for P. falciparum growth inhibition project (AID 2304);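 note: 0% = vehicle and 100% = reference inhibitor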; conditions: P. falciparum 3D7 crude extract, LDH APAD/NBT absorbance; at 2 µM; stronger effect = higher value
L-lactate dehydrogenase (Plasmodium falciparum (isolate CDC / Honduras)), sequence (Q27743 whole entry, looked up): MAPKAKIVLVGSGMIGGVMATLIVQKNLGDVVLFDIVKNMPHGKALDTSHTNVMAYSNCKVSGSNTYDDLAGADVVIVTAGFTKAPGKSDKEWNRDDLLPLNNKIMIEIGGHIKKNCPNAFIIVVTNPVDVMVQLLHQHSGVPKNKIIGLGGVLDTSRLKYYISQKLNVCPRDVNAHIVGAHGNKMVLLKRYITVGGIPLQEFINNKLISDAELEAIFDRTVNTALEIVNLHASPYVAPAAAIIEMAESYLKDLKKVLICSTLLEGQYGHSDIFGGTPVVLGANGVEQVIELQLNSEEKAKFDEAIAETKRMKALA

[4] = inhibition of 3D7 malaria parasite growth – strain 3D7 (AID 2306);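 note: 0% = DMSO wells and 100% = chloroquine plus artemisinin control wells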; conditions: P. falciparum 3D7 erythrocytic growth, LDH absorbance, 72 h; at 2 µM; stronger effect = higher value
[5] = target: Calcium-dependent protein kinase 1 (Plasmodium falciparum (isolate 3D7)) (UniProt P62344); assay: PfCDPK1 kinase inhibitors, biochemical, TCAMS library (AID 1159585; cut-off not given, nearly all actives have IC50 up to about 0.98 µM;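 note: inhibitors leave more ATP so luminescence rises with inhibition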); conditions: recombinant PfCDPK1, Kinase-Glo ATP depletion luminescence
Calcium-dependent protein kinase 1 (Plasmodium falciparum (isolate 3D7)), sequence (P62344 whole entry, looked up): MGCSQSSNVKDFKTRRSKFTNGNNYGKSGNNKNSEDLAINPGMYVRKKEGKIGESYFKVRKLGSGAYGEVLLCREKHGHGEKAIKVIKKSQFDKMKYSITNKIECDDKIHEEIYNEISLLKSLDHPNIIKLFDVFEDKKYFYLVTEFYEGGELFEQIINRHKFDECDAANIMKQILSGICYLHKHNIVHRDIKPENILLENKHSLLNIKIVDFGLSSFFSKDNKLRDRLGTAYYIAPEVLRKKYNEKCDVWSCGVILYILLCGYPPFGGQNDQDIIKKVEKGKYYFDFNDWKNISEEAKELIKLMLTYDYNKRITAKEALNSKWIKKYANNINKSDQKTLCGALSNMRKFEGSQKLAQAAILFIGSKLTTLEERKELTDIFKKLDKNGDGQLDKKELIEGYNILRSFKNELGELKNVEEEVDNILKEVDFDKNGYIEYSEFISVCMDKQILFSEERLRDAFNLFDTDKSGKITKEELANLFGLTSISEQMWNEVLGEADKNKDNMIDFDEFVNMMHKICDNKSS

[6] = target: Plasmodium falciparum protein kinase 6 (PK6, PF3D7_1337100) (UniProt Q8IDW1); assay: PfPK6 kinase inhibitors, biochemical, TCAMS library (AID 1159586); conditions: recombinant PfPK6, Kinase-Glo ATP depletion luminescence
Plasmodium falciparum protein kinase 6 (PK6, PF3D7_1337100), sequence (Q8IDW1 1-305): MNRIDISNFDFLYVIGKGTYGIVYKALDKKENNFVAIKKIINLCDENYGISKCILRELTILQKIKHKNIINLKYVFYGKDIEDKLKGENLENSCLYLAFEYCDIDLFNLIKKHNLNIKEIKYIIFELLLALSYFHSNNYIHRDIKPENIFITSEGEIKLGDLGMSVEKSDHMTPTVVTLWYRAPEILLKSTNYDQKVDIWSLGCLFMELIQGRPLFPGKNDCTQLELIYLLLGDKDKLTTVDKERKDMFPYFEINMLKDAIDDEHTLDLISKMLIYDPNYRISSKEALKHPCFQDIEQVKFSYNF

[7] = target: Protein kinase 7 (PK7), Plasmodium falciparum 3D7 (PF3D7_0213400) (UniProt Q7YTF7); assay: inhibition of Plasmodium PK7 catalytic activity – biochemical, TCAMS antimalarial set, Kinase-Glo luminescence (AID 1159587); conditions: recombinant PfPK7, Kinase-Glo ATP depletion luminescence
Protein kinase 7 (PK7), Plasmodium falciparum 3D7 (PF3D7_0213400), sequence (Q7YTF7 1-343): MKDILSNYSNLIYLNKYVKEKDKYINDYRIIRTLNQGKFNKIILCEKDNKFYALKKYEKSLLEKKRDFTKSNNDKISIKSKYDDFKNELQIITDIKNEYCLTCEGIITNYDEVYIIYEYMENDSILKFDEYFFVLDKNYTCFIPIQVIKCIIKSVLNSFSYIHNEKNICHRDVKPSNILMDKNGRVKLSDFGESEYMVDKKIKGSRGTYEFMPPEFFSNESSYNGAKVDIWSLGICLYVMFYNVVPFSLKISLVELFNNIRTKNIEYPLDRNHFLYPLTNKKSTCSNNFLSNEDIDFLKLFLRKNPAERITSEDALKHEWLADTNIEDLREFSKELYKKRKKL

[8] = target: Calcium-dependent protein kinase 4 (Plasmodium falciparum (isolate 3D7)) (UniProt Q8IBS5); assay: PfCDPK4 kinase inhibitors, biochemical, TCAMS library (AID 1159588; cut-off not given, nearly all actives have IC50 up to about 0.91 µM); conditions: recombinant PfCDPK4, Kinase-Glo ATP depletion luminescence
Calcium-dependent protein kinase 4 (Plasmodium falciparum (isolate 3D7)), sequence (Q8IBS5 whole entry, looked up): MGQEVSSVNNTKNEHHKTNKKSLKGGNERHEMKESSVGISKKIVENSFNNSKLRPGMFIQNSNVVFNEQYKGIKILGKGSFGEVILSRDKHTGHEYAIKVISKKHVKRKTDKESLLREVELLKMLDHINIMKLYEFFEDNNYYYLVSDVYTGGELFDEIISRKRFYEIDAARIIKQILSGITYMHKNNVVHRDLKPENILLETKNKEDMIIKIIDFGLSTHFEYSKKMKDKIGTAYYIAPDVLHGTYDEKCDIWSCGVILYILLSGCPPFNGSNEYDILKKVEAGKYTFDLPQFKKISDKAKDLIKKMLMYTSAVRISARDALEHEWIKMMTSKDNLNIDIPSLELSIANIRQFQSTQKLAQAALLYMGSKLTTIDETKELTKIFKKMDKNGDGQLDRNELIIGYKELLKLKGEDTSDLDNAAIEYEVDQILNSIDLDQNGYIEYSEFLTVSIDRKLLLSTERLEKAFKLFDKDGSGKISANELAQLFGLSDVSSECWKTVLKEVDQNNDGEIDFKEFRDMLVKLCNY

CCN(CCO)CCc1cccc(Nc2nccc(-c3c(-c4ccc(NC(=O)C(C)(C)C)cc4)nn4ccccc34)n2)c1
active: growth inhibition [1] 96% | inhibition [2] 62% | growth inhibition [4] 101%
inactive: inhibition [3] 4% | outcome [5] | outcome [6] | outcome [7] | outcome [8]

O=C(C=Cc1cccs1)N(CCCn1ccnc1)c1nc2ccc(F)cc2s1
active: growth inhibition [4] 98%
inactive: growth inhibition [1] 28% | inhibition [2] -1% | inhibition [3] -1% | outcome [5] | outcome [6] | outcome [7] | outcome [8]

Fc1cc(Cl)ccc1Nc1ccnc2cc(-c3ccc(CN4CCNCC4)o3)ccc12
inactive: inhibition [2] 16% | inhibition [3] 1% | outcome [5] | outcome [6] | outcome [7] | outcome [8]
active: growth inhibition [1] 99% | growth inhibition [4] 100%

CCNCc1ccc(-c2cccc(-c3nc4ccccc4[nH]3)c2)cc1
inactive: growth inhibition [1] 18% | inhibition [2] 26% | inhibition [3] 4% | outcome [5] | outcome [6] | outcome [7] | outcome [8]
active: growth inhibition [4] 102%

Cn1nc(-c2ccc(CNC3CCc4ccccc43)cc2)c2cnc(NCCCN3CCCC3)nc21 (stereo not given)
inactive: growth inhibition [1] 22% | inhibition [2] 27% | inhibition [3] -4% | outcome [5] | outcome [6] | outcome [7] | outcome [8]
active: growth inhibition [4] 92%

CCN(CC)c1nc(Nc2cc(C)ccc2C)nc(Nc2ccccc2O)n1
inactive: inhibition [2] -9% | inhibition [3] 2% | outcome [5] | outcome [6] | outcome [7] | outcome [8]
active: growth inhibition [1] 99% | growth inhibition [4] 101%

O=C(Nc1cccc(CCNCc2ccccc2)c1)Nc1cccc2ccccc12
inactive: growth inhibition [1] 8% | inhibition [2] 13% | inhibition [3] 1% | outcome [5] | outcome [6] | outcome [7] | outcome [8]
active: growth inhibition [4] 102%

O=C(Nc1cccc(C(F)(F)F)c1)c1ccc(S(=O)(=O)NC2CCN(CC3CCCCC3)C2)cc1 (stereo not given)
inactive: growth inhibition [1] -3% | inhibition [2] 16% | inhibition [3] -4% | outcome [5] | outcome [6] | outcome [7] | outcome [8]
active: growth inhibition [4] 92%

COc1cc(C(=O)Nc2ccc(-c3nc4ccccc4[nH]3)cc2)cc(OC)c1OC
active: growth inhibition [4] 99%
inactive: growth inhibition [1] 33% | inhibition [2] 13% | inhibition [3] -8% | outcome [5] | outcome [6] | outcome [7] | outcome [8]

CCCN(Cc1nnc(-c2cccs2)o1)C(=O)CSc1nnnn1-c1cc(C)cc(C)c1
inactive: inhibition [2] 2% | inhibition [3] 8% | outcome [5] | outcome [6] | outcome [7] | outcome [8]
active: growth inhibition [1] 71% | growth inhibition [4] 92%

CCOC(=O)COc1cccc(CNc2ccc3nc(N)nc(N)c3c2)c1
active: growth inhibition [1] 99% | growth inhibition [4] 100%
inactive: inhibition [2] 18% | inhibition [3] 4% | outcome [5] | outcome [6] | outcome [7] | outcome [8]

CCS(=O)(=O)N1CCN(c2nc(-c3ccccc3)nc(COC)c2Cc2ccccc2F)CC1
active: growth inhibition [4] 82%
inactive: growth inhibition [1] 34% | inhibition [2] -2% | inhibition [3] 0% | outcome [5] | outcome [6] | outcome [7] | outcome [8]

O=C(Nc1ccccc1Cc1ccccc1)c1ccccc1[N+](=O)[O-]
active: growth inhibition [1] 59% | growth inhibition [4] 98%
inactive: inhibition [2] -6% | inhibition [3] 3% | outcome [5] | outcome [6] | outcome [7] | outcome [8]

COc1cc2ccccc2c(OC)c1CCNCCCCNCCc1c(OC)cc2ccccc2c1OC
active: inhibition [2] 100% | growth inhibition [4] 99%
inactive: growth inhibition [1] 30% | inhibition [3] 7% | outcome [5] | outcome [6] | outcome [7] | outcome [8]

O=C(NCCN1CCCC1)c1cc(-c2ccc(Cl)c(O)c2)c(-c2ccncc2)o1
active: growth inhibition [4] 92%
inactive: growth inhibition [1] -5% | inhibition [2] -23% | inhibition [3] 0% | outcome [5] | outcome [6] | outcome [7] | outcome [8]

CCCc1cc(Cc2cnc(N)nc2N)cc(OCCCCCC(=O)O)c1OC
inactive: growth inhibition [1] 2% | inhibition [2] 8% | inhibition [3] 4% | outcome [5] | outcome [6] | outcome [7] | outcome [8]
active: growth inhibition [4] 95%

CC(=O)Nc1nc(C(=O)Nc2ccc(-c3ccc(-c4nc5c(C)cccc5[nH]4)cc3)cc2)cs1
active: growth inhibition [1] 53% | growth inhibition [4] 101%
inactive: inhibition [2] 42% | inhibition [3] -1% | outcome [5] | outcome [6] | outcome [7] | outcome [8]

Nc1nc(N)c2c(ccc3c2ccn3C2CCCCC2)n1
inactive: growth inhibition [1] 46% | inhibition [3] 0% | outcome [5] | outcome [6] | outcome [7] | outcome [8]
active: inhibition [2] 67% | growth inhibition [4] 97%

COc1cc(C2=NN(S(=O)(=O)c3c(Cl)cc(Cl)cc3Cl)CCCC2)ccc1Cl
inactive: inhibition [2] 3% | inhibition [3] -1% | outcome [5] | outcome [6] | outcome [7] | outcome [8]
active: growth inhibition [1] 97% | growth inhibition [4] 98%

CCOC(=O)C1=C(C)NC2=C(C(=O)C(C(=O)OC)C(C)C2)C1c1cc(Br)c(OCC)c(OC)c1 (stereo not given)
inactive: inhibition [2] 8% | inhibition [3] 0% | outcome [5] | outcome [6] | outcome [7] | outcome [8]
active: growth inhibition [1] 99% | growth inhibition [4] 101%
